# Data as given in PubChem BioAssay (NCI).
# About 83,000 compounds went through this panel and 20% of them were active in at least one assay; those are over-represented in the sample as a whole.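 Single-dose data. Exposure time 48 hours. Values below 10 considered active.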 Calls of active or inactive are those of the source.
# Tested on: UO-31 renal
# Experiment: NCI-60 one-dose screen, 48 h (100 = growth as untreated, 0 = no growth, -100 = all killed)
# Conditions: 10 µM unless noted
row,SMILES,growth
1,CC(=O)OC1/C=C\CC/C=C\C1 (configuration not stated),93.5% (inactive)
2,CCCCCCCCC1OC1CCCCCCCC(=O)O (configuration not stated),96.7% (inactive)
3,O=c1[nH]c(=S)[nH]c(O)c1/C=C1\C=Nc2ccccc21,31.1% (inactive)
4,CCOC1=C(Cl)C(=O)C(OCC)=C(Cl)C1=O,83.8% (inactive)
5,Cc1ccc(C(=O)NN)cc1,104% (inactive)
6,O=C1C(=O)c2ccccc2C(O)=C1CCCc1ccc(Oc2ccccc2)cc1,43.5% (inactive)
7,CCN(CC)CCCC(C)Nc1c(C)cnc2cc(Cl)c(C)cc12 (configuration not stated),66.8% (inactive)
8,Oc1ccc([S+](c2ccc(O)cc2)c2ccc(O)cc2)cc1,87.5% (inactive)
9,Cn1c2c(cc(S(=O)(=O)c3ccccc3)c1=O)CCc1c-2cnn1-c1ccc(Cl)cc1,-14.2% (active)
10,CCCCCN1CCN(C(CC(=O)c2ccccc2)C(=O)c2ccccc2)CC1 (configuration not stated),95% (inactive)
11,S=C(N/N=C/c1cc(Cl)cc(Cl)c1)NC12CC3CC(CC(C3)C1)C2,69% (inactive)
12,CC(=O)c1ccc2c(c1)c1ccccc1n2C,60.8% (inactive)
13,CC1(C)NC(=S)NC1=O,90.6% (inactive)
14,O=C(NC1CCN(Cc2ccccc2)CC1)c1cc(-c2cccnc2)nc2ccc(Cl)cc12,69.2% (inactive)
15,O=C(O)CS(=O)c1ccc(Cl)cc1 (configuration not stated),102% (inactive)
16,Cc1ccc(S(=O)(=O)NC(CCC(=O)Nc2ccccc2)C(=O)Nc2ccccc2)cc1 (configuration not stated),-16.3% (active)
17,COc1ccc(/C=C2\CCCC3=C2N=C2SC=NN2C3c2ccc(OC)c(OC)c2)cc1OC (configuration not stated),40% (inactive)
18,O=C1C(Br)=CC2C1C1C3CCC3C2(Br)C12OCCO2 (configuration not stated),62% (inactive)

row,SMILES,growth
1,Oc1ccc(Br)cc1/C=N/NC(=S)NC12CC3CC(CC(C3)C1)C2,-2.23% (active)
2,Cc1ccc([C@@H]2C[C@H](O)Cc3ccccc3N2)s1,94.5% (inactive)
3,CCCCCCC(C)N(CC(C)(C)O)C(=O)c1ccc([N+](=O)[O-])cc1 (configuration not stated),58.6% (inactive)
4,CCN(CC)CCCNc1c2ccc(Cl)cc2nc2ccc(OC)cc12,-69.2% (active)
5,O=C(NCCNCCO)c1cc([N+](=O)[O-])cc([N+](=O)[O-])c1O,95.9% (inactive)
6,COC1=C(OC)C(=O)c2ccccc2C1=O,78.6% (inactive)
7,O=C(/C=C\c1ccc(NCc2ccc(C(=O)O)cc2)cc1)CCl,78.6% (inactive)
8,O=C(/C(Br)=C/c1ccccc1)c1ccccc1,-62.5% (active)
9,CC1Cc2cc(F)ccc2-n2cccc21 (configuration not stated),99.5% (inactive)
10,Oc1ccc(CN(Cc2ccc(C(F)(F)F)cc2)Cc2ccc(O)c3ncccc23)c2cccnc12,4.59% (active)
11,CNc1ccc(Nc2ccc(S(=O)(=O)O)cc2)c2c1C(=O)c1ccccc1C2=O,102% (inactive)
12,CC(=O)Nc1ccc(C(=O)/C=C/c2ccc(N(C)C)cc2)cc1,74.5% (inactive)
13,Cc1sc(NC(=O)c2ccc(C(C)(C)C)cc2)c(C(=O)O)c1C,89.9% (inactive)
14,CCCCN(CCC)CCCCCCCCCCN1CCCc2ccccc21,54.3% (inactive)
15,C=C(C)[C@@H]1CC[C@]2(COC(=O)c3ccccc3C(=O)O)CC[C@]3(C)[C@H](CC[C@@H]4[C@@]5(C)CCCNC(C)(C)[C@@H]5CC[C@]43C)[C@@H]12,72.7% (inactive)
16,COc1ccc(/C=C/C(=O)/C=C/c2cc3ccccc3[nH]c2=O)cc1,94.4% (inactive)
17,CCCCCC(=C/c1ccccc1)/C=N/N=C(N)N,-53.2% (active)
18,C=CN(C)S(C)(=O)=O,18.2% (inactive)

# Tested on: TK-10 renal
# Experiment: as above
# Conditions: 10 µM unless noted
row,SMILES,growth
1,CC(=O)OC1/C=C\CC/C=C\C1 (configuration not stated),124% (inactive)
2,CCCCCCCCC1OC1CCCCCCCC(=O)O (configuration not stated),104% (inactive)
3,O=c1[nH]c(=S)[nH]c(O)c1/C=C1\C=Nc2ccccc21,86.9% (inactive)
4,CCOC1=C(Cl)C(=O)C(OCC)=C(Cl)C1=O,104% (inactive)
5,O=C1C(=O)c2ccccc2C(O)=C1CCCc1ccc(Oc2ccccc2)cc1,90.7% (inactive)
6,CCN(CC)CCCC(C)Nc1c(C)cnc2cc(Cl)c(C)cc12 (configuration not stated),90.5% (inactive)
7,Oc1ccc([S+](c2ccc(O)cc2)c2ccc(O)cc2)cc1,115% (inactive)
8,Cn1c2c(cc(S(=O)(=O)c3ccccc3)c1=O)CCc1c-2cnn1-c1ccc(Cl)cc1,34.6% (inactive)
9,CCCCCN1CCN(C(CC(=O)c2ccccc2)C(=O)c2ccccc2)CC1 (configuration not stated),99.9% (inactive)
10,S=C(N/N=C/c1cc(Cl)cc(Cl)c1)NC12CC3CC(CC(C3)C1)C2,11.1% (inactive)
11,CC(=O)c1ccc2c(c1)c1ccccc1n2C,108% (inactive)
12,CC1(C)NC(=S)NC1=O,112% (inactive)
13,O=C(NC1CCN(Cc2ccccc2)CC1)c1cc(-c2cccnc2)nc2ccc(Cl)cc12,81.6% (inactive)
14,O=C(O)CS(=O)c1ccc(Cl)cc1 (configuration not stated),96.1% (inactive)
15,Cc1ccc(S(=O)(=O)NC(CCC(=O)Nc2ccccc2)C(=O)Nc2ccccc2)cc1 (configuration not stated),-12.9% (active)
16,COc1ccc(/C=C2\CCCC3=C2N=C2SC=NN2C3c2ccc(OC)c(OC)c2)cc1OC (configuration not stated),60.9% (inactive)
17,O=C1C(Br)=CC2C1C1C3CCC3C2(Br)C12OCCO2 (configuration not stated),28.8% (inactive)
18,Oc1ccc(Br)cc1/C=N/NC(=S)NC12CC3CC(CC(C3)C1)C2,27.9% (inactive)

row,SMILES,growth
1,Cc1ccc([C@@H]2C[C@H](O)Cc3ccccc3N2)s1,119% (inactive)
2,CCCCCCC(C)N(CC(C)(C)O)C(=O)c1ccc([N+](=O)[O-])cc1 (configuration not stated),92.6% (inactive)
3,CC[n+]1c(C)ccc2cc(C)ccc21,98.1% (inactive)
4,CCN(CC)CCCNc1c2ccc(Cl)cc2nc2ccc(OC)cc12,-4.36% (active)
5,O=C(NCCNCCO)c1cc([N+](=O)[O-])cc([N+](=O)[O-])c1O,101% (inactive)
6,O=C(/C=C\c1ccc(NCc2ccc(C(=O)O)cc2)cc1)CCl,93.4% (inactive)
7,O=C(/C(Br)=C/c1ccccc1)c1ccccc1,3.38% (active)
8,CC1Cc2cc(F)ccc2-n2cccc21 (configuration not stated),96.5% (inactive)
9,Oc1ccc(CN(Cc2ccc(C(F)(F)F)cc2)Cc2ccc(O)c3ncccc23)c2cccnc12,14.7% (inactive)
10,CNc1ccc(Nc2ccc(S(=O)(=O)O)cc2)c2c1C(=O)c1ccccc1C2=O,126% (inactive)
11,CC(=O)Nc1ccc(C(=O)/C=C/c2ccc(N(C)C)cc2)cc1,95.4% (inactive)
12,Cc1sc(NC(=O)c2ccc(C(C)(C)C)cc2)c(C(=O)O)c1C,68.4% (inactive)
13,O=C(CBr)OCc1ccc([N+](=O)[O-])o1,101% (inactive)
14,CCCCN(CCC)CCCCCCCCCCN1CCCc2ccccc21,82.7% (inactive)
15,COc1ccc(/C=C/C(=O)/C=C/c2cc3ccccc3[nH]c2=O)cc1,118% (inactive)
16,CCCCCC(=C/c1ccccc1)/C=N/N=C(N)N,72.9% (inactive)
17,CC([C@H]1CC=C2C3CCC4=C[C@@H](N(C)C)CC[C@]4(C)C3CC[C@@]21C)N(C)C (some centres not stated),95.5% (inactive)
18,C=CN(C)S(C)(=O)=O,53.2% (inactive)
